Measured values taken from the supplement of paper PMC12067093, “Discovery and optimisation of a covalent ligand for TRIM25 and its application to targeted protein ubiquitination” (Chemical Science, 2025).
Targets with the largest changes are over-represented here; the source holds about 21,000 in all.

These targets were tested with Cc1cc(ccc1-c1ccccc1)C(=O)N1CCCN(CC1)C(=O)CCl [compound 10] (assay: probe-labelled cysteine peptide fold change vs DMSO (competition) (log2 fold change); higher = less target engagement (more negative = stronger competition)). Details: 10 µM; THP-1; incubation time: 4 h.
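Further: competitive profiling in live THP-1 cells: cysteine peptides tagged with an iodoacetamide desthiobiotin (IA-DTB) probe, intensity after compound treatment relative to DMSO-treated cells.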

Chain of UniProt Q9H7B4 (Q9H7B4 whole entry, looked up): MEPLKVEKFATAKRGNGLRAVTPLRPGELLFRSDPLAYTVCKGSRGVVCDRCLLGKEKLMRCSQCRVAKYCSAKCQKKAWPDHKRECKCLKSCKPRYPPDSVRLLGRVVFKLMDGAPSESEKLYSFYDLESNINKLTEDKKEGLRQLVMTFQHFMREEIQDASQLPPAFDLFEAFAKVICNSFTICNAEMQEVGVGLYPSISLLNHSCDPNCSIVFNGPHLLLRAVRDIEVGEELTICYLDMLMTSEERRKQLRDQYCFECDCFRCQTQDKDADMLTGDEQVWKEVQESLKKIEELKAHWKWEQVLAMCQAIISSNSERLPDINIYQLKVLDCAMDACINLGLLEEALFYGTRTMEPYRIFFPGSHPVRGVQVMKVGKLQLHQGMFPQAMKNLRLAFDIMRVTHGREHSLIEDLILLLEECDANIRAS
Chain of UniProt Q9UBS8 (Q9UBS8 whole entry, looked up): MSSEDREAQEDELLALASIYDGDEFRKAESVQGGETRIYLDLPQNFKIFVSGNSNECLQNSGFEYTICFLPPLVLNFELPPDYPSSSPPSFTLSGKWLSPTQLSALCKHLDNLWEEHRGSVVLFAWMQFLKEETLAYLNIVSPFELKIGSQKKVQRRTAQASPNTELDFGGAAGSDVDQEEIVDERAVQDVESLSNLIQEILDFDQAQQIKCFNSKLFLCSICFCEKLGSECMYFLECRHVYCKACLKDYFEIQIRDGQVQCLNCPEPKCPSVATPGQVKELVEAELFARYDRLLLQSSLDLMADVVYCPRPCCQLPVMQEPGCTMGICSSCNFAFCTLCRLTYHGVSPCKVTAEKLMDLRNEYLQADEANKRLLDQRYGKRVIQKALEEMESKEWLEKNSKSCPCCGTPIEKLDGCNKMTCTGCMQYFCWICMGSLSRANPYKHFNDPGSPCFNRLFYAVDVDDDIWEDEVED
Chain of UniProt Q14151 (Q14151 whole entry, looked up): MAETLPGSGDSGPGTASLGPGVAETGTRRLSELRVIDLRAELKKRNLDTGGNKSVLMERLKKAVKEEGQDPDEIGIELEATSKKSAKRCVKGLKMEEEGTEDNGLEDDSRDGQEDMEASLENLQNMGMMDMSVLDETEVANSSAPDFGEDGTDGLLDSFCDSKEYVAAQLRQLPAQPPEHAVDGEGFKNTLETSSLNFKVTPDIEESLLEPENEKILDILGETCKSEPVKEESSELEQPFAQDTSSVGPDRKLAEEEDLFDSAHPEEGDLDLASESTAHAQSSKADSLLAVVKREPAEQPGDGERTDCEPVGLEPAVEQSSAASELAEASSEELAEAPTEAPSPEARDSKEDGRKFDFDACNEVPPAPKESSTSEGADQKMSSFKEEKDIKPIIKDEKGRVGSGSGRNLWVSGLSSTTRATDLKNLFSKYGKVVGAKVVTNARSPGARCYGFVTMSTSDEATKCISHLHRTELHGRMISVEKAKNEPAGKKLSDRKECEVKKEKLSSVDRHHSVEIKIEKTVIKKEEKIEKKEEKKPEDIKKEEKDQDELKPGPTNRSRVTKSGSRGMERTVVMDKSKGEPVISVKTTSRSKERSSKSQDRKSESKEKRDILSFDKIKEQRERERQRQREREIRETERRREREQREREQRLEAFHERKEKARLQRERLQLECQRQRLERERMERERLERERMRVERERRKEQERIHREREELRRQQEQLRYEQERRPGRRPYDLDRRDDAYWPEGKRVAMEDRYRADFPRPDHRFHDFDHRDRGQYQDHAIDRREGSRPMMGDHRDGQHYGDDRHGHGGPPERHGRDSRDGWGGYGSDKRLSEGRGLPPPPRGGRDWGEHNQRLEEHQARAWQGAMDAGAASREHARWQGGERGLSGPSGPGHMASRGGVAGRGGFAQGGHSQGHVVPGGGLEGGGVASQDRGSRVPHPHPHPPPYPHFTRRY
Chain of UniProt Q01826 (Q01826 whole entry, looked up): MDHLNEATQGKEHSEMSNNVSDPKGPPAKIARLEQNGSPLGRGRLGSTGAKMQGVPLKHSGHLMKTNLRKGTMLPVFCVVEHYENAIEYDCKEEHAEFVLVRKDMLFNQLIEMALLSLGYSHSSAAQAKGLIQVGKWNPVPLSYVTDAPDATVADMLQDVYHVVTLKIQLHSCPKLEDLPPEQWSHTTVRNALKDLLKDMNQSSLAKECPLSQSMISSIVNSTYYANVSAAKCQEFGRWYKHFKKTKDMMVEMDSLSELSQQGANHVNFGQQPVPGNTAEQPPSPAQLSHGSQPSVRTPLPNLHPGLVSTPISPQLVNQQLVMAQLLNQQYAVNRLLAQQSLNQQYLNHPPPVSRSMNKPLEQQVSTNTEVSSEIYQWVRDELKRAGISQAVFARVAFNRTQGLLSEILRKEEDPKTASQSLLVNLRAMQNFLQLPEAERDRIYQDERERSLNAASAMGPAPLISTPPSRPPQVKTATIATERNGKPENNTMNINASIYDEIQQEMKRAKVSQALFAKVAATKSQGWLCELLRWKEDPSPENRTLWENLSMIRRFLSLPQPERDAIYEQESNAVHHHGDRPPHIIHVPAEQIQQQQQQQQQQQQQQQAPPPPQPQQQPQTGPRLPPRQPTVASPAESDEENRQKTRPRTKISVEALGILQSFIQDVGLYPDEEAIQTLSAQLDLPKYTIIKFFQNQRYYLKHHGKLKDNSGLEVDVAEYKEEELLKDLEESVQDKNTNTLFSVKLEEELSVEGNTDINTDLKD
Chain of UniProt Q8IZD6 (Q8IZD6 whole entry): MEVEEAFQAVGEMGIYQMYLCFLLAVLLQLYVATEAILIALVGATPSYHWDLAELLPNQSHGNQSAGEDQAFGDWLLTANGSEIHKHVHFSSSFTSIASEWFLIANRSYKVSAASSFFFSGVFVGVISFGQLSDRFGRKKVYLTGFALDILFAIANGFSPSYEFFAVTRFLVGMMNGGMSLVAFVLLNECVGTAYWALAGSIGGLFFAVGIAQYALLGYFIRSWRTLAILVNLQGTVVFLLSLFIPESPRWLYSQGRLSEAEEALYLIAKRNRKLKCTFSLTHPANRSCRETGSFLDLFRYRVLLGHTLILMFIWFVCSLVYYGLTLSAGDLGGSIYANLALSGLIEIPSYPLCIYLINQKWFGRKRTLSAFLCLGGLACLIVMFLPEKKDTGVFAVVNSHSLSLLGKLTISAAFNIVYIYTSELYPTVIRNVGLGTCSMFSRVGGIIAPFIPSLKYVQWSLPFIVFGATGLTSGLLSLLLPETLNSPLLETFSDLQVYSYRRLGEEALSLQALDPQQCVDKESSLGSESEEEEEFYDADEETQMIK
Chain of UniProt O95197 (O95197 whole entry, looked up): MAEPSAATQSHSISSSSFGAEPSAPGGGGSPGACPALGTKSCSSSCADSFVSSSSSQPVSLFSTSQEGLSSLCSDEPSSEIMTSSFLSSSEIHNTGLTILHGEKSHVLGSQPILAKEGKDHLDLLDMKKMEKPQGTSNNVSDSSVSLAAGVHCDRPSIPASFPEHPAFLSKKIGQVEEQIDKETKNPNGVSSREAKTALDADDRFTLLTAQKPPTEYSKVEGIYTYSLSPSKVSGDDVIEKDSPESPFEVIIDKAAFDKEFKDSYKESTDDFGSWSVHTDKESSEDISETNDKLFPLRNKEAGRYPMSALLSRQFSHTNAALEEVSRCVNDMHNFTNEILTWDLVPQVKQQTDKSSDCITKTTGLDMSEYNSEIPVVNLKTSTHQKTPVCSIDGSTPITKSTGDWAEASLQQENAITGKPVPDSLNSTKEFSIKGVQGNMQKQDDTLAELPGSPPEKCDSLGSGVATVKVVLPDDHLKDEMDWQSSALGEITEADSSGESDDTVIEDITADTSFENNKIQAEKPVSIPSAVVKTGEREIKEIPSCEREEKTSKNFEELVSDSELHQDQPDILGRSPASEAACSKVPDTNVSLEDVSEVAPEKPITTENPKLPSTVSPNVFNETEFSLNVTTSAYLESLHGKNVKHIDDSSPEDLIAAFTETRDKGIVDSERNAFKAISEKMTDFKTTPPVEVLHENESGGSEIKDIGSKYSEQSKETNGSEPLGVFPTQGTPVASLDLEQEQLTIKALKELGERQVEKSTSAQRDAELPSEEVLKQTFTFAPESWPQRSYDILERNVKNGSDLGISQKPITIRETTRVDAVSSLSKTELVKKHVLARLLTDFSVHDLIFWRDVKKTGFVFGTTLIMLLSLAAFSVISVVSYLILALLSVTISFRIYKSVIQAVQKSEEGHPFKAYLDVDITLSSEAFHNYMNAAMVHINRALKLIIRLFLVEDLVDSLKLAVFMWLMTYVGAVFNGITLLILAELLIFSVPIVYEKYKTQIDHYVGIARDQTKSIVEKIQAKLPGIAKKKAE
Chain of UniProt Q8IZ73 (Q8IZ73 whole entry, looked up): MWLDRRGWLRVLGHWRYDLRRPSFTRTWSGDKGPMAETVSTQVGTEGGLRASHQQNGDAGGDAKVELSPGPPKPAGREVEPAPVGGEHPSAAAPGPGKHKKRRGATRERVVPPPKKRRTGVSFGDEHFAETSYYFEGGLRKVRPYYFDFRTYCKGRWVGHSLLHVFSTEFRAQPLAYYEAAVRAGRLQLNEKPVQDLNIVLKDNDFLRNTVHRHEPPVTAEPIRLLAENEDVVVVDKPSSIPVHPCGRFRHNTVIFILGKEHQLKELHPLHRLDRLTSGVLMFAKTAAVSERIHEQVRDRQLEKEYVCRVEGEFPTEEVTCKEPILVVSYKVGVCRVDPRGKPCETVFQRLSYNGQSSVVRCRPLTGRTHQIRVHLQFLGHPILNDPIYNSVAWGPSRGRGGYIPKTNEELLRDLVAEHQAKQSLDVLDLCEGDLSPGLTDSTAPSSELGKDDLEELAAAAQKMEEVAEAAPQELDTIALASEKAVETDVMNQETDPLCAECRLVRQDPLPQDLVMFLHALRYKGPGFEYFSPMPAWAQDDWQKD
Chain of UniProt Q9BUL9 (Q9BUL9 whole entry, looked up): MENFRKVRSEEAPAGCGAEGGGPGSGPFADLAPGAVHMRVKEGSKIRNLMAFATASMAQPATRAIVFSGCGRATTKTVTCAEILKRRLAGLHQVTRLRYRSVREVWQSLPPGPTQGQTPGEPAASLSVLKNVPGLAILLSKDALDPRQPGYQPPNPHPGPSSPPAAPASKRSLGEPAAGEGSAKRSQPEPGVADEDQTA

Row | Target | probe-labelled cysteine peptide fold change
1 | SLK_Q9H2G2_1138_DLQLQCEANVR (UniProt Q9H2G2) | 0.0336
2 | RNH1_P13489_323+330_SCSFTAACCSHFSSVLAQNR (UniProt P13489) | -0.0759
3 | RPL7A_P62424_182_MGVPYCIIK (UniProt P62424) | 0.17
4 | RPAP1_Q9BWH6_185_GPSVGEVVPNVGPPEGAVTCETPTPR (UniProt Q9BWH6) | 0.902
5 | RTN3_O95197-3_42_SCSSSCAVHDLIFWR (UniProt O95197) | -2.02
6 | SEC63_Q9UGP8_295_NEPPLTCPYSLK (UniProt Q9UGP8) | -0.343
7 | SEMA4A_Q9H3S1_547_GNPEWACASGPMSR (UniProt Q9H3S1) | -0.0882
8 | RPLP0_P05388_27_CFIVGADNVGSK (UniProt P05388) | 0.0238
9 | SART3_Q15020_182_DYICPNIWLEYGQYSVGGIGQK (UniProt Q15020) | 0.208
10 | RPS8_P62241_182_LLACIASRPGQCGR (UniProt P62241) | -0.207
11 | SLC25A28_Q96A46_49_GAGGGEAGACRPPVR (UniProt Q96A46) | -0.368
12 | RPP25_Q9BUL9_70_AIVFSGCGR (UniProt Q9BUL9) | 0.319
13 | SLITRK4_Q8IW52_661_HEGLGNPDCGSMQLQLR (UniProt Q8IW52) | -0.281
14 | RPUSD2_Q8IZ73_246_LLAENEDVVVVDKPSSIPVHPCGR (UniProt Q8IZ73) | -0.561
15 | RNF214_Q8ND24_675_LVQPSELHPMACTHVLHK (UniProt Q8ND24) | 0.0646
16 | SATB1_Q01826_91_GTMLPVFCVVEHYENAIEYDCKEEHAEFVLVR (UniProt Q01826) | -0.0836

Row | Target | probe-labelled cysteine peptide fold change
17 | RNF31_Q96EP0_473_LSAPLPSSCGDPEK (UniProt Q96EP0) | -0.208
18 | RNPEP_Q9H4A4_69_CLEPEGAAELR (UniProt Q9H4A4) | 0.063
19 | SLC25A5_P05141_257_KGTDIMYTGTLDCWR (UniProt P05141) | -0.111
20 | SNRNP70_P08621_39_HHNQPYCGIAPYIR (UniProt P08621) | -0.0761
21 | SEMA4D_Q92854_370_PRPGACIDSEAR (UniProt Q92854) | -0.224
22 | SAFB2_Q14151_672_ERLQLECQR (UniProt Q14151) | -0.167
23 | SIN3B_O75182_1138_TLCETVHVHGLPVTR (UniProt O75182) | -0.165
24 | SLC22A15_Q8IZD6_438_NVGLGTCSMFSR (UniProt Q8IZD6) | 0.0942
25 | RNF214_Q8ND24_696_FWAQTNTNDTCPFCPTLK (UniProt Q8ND24) | 0.35
26 | RNF14_Q9UBS8_350_LTYHGVSPCK (UniProt Q9UBS8) | -0.0421
27 | SLC25A5_P05141_257_GTDIMYTGTLDCWRK (UniProt P05141) | -0.0476
28 | SLC9A3R1_O14745_206_IVEVNGVCMEGK (UniProt O14745) | 0.165
29 | RPS6_P62753_12_KLNISFPATGCQK (UniProt P62753) | 0.00268
30 | SMYD3_Q9H7B4_261+263_DQYCFECDCFR (UniProt Q9H7B4) | -0.0235
31 | RNH1_P13489_30_WAELLPLLQQCQVVR (UniProt P13489) | 0.0863
32 | SEC63_Q9UGP8_295_KNEPPLTCPYSLK (UniProt Q9UGP8) | -0.404

Same assay, conditions: 50 µM; THP-1; incubation time: 4 h

Row | Target | probe-labelled cysteine peptide fold change
33 | SLK_Q9H2G2_1138_DLQLQCEANVR (UniProt Q9H2G2) | 0.0461
34 | RNH1_P13489_323+330_SCSFTAACCSHFSSVLAQNR (UniProt P13489) | -0.562
35 | RPL7A_P62424_182_MGVPYCIIK (UniProt P62424) | -0.0867
36 | RPAP1_Q9BWH6_185_GPSVGEVVPNVGPPEGAVTCETPTPR (UniProt Q9BWH6) | 1.33
37 | RTN3_O95197-3_42_SCSSSCAVHDLIFWR (UniProt O95197) | -1.97
38 | SEC63_Q9UGP8_295_NEPPLTCPYSLK (UniProt Q9UGP8) | -1.34
39 | SEMA4A_Q9H3S1_547_GNPEWACASGPMSR (UniProt Q9H3S1) | -0.865
40 | RPLP0_P05388_27_CFIVGADNVGSK (UniProt P05388) | 0.0907
41 | SART3_Q15020_182_DYICPNIWLEYGQYSVGGIGQK (UniProt Q15020) | 0.164
42 | RPS8_P62241_182_LLACIASRPGQCGR (UniProt P62241) | -0.296
43 | SLC25A28_Q96A46_49_GAGGGEAGACRPPVR (UniProt Q96A46) | -0.406
44 | RPP25_Q9BUL9_70_AIVFSGCGR (UniProt Q9BUL9) | -0.143
45 | SLITRK4_Q8IW52_661_HEGLGNPDCGSMQLQLR (UniProt Q8IW52) | -0.498
46 | RPUSD2_Q8IZ73_246_LLAENEDVVVVDKPSSIPVHPCGR (UniProt Q8IZ73) | -1.57
47 | RNF214_Q8ND24_675_LVQPSELHPMACTHVLHK (UniProt Q8ND24) | 0.0132
48 | SATB1_Q01826_91_GTMLPVFCVVEHYENAIEYDCKEEHAEFVLVR (UniProt Q01826) | -0.32

Row | Target | probe-labelled cysteine peptide fold change
49 | RNF31_Q96EP0_473_LSAPLPSSCGDPEK (UniProt Q96EP0) | 0.0977
50 | RNPEP_Q9H4A4_69_CLEPEGAAELR (UniProt Q9H4A4) | 0.0983
51 | SLC25A5_P05141_257_KGTDIMYTGTLDCWR (UniProt P05141) | -0.203
52 | SNRNP70_P08621_39_HHNQPYCGIAPYIR (UniProt P08621) | -0.168
53 | SEMA4D_Q92854_370_PRPGACIDSEAR (UniProt Q92854) | -1.22
54 | SAFB2_Q14151_672_ERLQLECQR (UniProt Q14151) | -0.742
55 | SIN3B_O75182_1138_TLCETVHVHGLPVTR (UniProt O75182) | 0.0678
56 | SLC22A15_Q8IZD6_438_NVGLGTCSMFSR (UniProt Q8IZD6) | -0.0742
57 | RNF214_Q8ND24_696_FWAQTNTNDTCPFCPTLK (UniProt Q8ND24) | 1.12
58 | RNF14_Q9UBS8_350_LTYHGVSPCK (UniProt Q9UBS8) | -0.206
59 | SLC25A5_P05141_257_GTDIMYTGTLDCWRK (UniProt P05141) | -0.127
60 | SLC9A3R1_O14745_206_IVEVNGVCMEGK (UniProt O14745) | -0.0744
61 | RPS6_P62753_12_KLNISFPATGCQK (UniProt P62753) | 1.18
62 | SMYD3_Q9H7B4_261+263_DQYCFECDCFR (UniProt Q9H7B4) | -0.599
63 | RNH1_P13489_30_WAELLPLLQQCQVVR (UniProt P13489) | 0.0624
64 | SEC63_Q9UGP8_295_KNEPPLTCPYSLK (UniProt Q9UGP8) | -1.57
